This is part of a sample that, as a whole, favours compounds with a hit. Of some 83,000 tested, about 20% had one in any assay.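 Each cell line was grown in a 96-well plate and treated with one concentration of compound for 48 hours. Values below 10 were considered active.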 Values without a mark were called inactive. Activity calls are given as the source filed them.
Experiments:
Experiment in all cases: NCI-60 one-dose screen, 48 h (100 = growth as untreated, 0 = no growth, -100 = all killed)
Settings in all cases: 10 µM unless noted
NCI-H23 lung = tested on: NCI-H23 lung
NCI-H226 lung = tested on: NCI-H226 lung
NCI-H322M lung = tested on: NCI-H322M lung
HOP-62 NSCLC = tested on: HOP-62 NSCLC
NCI-H460 lung = tested on: NCI-H460 lung
HOP-92 NSCLC = tested on: HOP-92 NSCLC
NCI-H522 lung = tested on: NCI-H522 lung
A549/ATCC NSCLC = tested on: A549/ATCC NSCLC
786-0 renal = tested on: 786-0 renal
COLO 205 colon = tested on: COLO 205 colon
DU-145 prostate = tested on: DU-145 prostate
K-562 leukemia = tested on: K-562 leukemia
MALME-3M melanoma = tested on: MALME-3M melanoma
MDA-MB-231 breast = tested on: MDA-MB-231 breast
RXF 393 renal = tested on: RXF 393 renal
SF-268 CNS = tested on: SF-268 CNS
SF-295 CNS = tested on: SF-295 CNS
SF-539 CNS = tested on: SF-539 CNS
UACC-257 melanoma = tested on: UACC-257 melanoma
M14 melanoma = tested on: M14 melanoma

SMILES	growth (NCI-H23 lung)	growth (NCI-H226 lung)	growth (NCI-H322M lung)	growth (HOP-62 NSCLC)	growth (NCI-H460 lung)	growth (HOP-92 NSCLC)	growth (NCI-H522 lung)	growth (A549/ATCC NSCLC)	growth (786-0 renal)	growth (COLO 205 colon)	growth (DU-145 prostate)	growth (K-562 leukemia)	growth (MALME-3M melanoma)	growth (MDA-MB-231 breast)	growth (RXF 393 renal)	growth (SF-268 CNS)	growth (SF-295 CNS)	growth (SF-539 CNS)	growth (UACC-257 melanoma)	growth (M14 melanoma)
CCCCCCCCCCCC(=O)C(CCCCCCCCCC)C(=O)Nc1ccccc1 (stereo not drawn)	95.8%	97.1%	90.6%	96.8%	111%	102%	89.4%	91.2%	107%	108%	104%	104%	105%	91.2%	116%	104%	102%	98.2%	92.9%	103%
CCCC1C(C(=O)OCC)=C(N)Oc2cc(O)ccc21 (stereo not drawn)	90.7%	78.9%	109%	76.7%	93.1%	74.8%	77.2%	101%	95.1%	96.3%	103%	85.6%	98.8%	93.6%	131%	104%	102%	93.8%	104%	90.5%
C#Cc1cccc(NC(=O)Nc2cccc(N=C=S)c2)c1	99.3% [8.25 µM]	101% [8.25 µM]	95.1% [8.25 µM]	115% [8.25 µM]	112% [8.25 µM]	106% [8.25 µM]	90.9% [8.25 µM]	90.8% [8.25 µM]	95.4% [8.25 µM]	130% [8.25 µM]	107% [8.25 µM]	107% [8.25 µM]	90.6% [8.25 µM]	94.5% [8.25 µM]	–	95.4% [8.25 µM]	101% [8.25 µM]	102% [8.25 µM]	102% [8.25 µM]	–
C=C1C(=O)O[C@H]2[C@H]1CC/C(CNC(=O)/C=C/c1ccc(Br)cc1)=C\CC[C@@]1(C)O[C@@H]21	-9.66% (active)	12.3%	39.6%	41.2%	4.75% (active)	-26.2% (active)	-71.2% (active)	14.2%	-63.4% (active)	-64.9% (active)	-98.7% (active)	0.48% (active)	-78% (active)	-80.6% (active)	-89.2% (active)	-29.4% (active)	49.6%	-91.7% (active)	-40.5% (active)	-72.4% (active)
CC(=O)c1cccc(NS(=O)(=O)c2cccc(C(=O)Nc3ccc(Br)cc3)c2)c1	29.4% [25 µM]	49.3% [25 µM]	73.4% [25 µM]	68.9% [25 µM]	63.4% [25 µM]	33.9% [25 µM]	48.8% [25 µM]	58% [25 µM]	56.2% [25 µM]	61% [25 µM]	75.4% [25 µM]	33% [25 µM]	42.1% [25 µM]	73.8% [25 µM]	61.5% [25 µM]	51.4% [25 µM]	27.3% [25 µM]	65.3% [25 µM]	36.4% [25 µM]	51.7% [25 µM]
NC(=S)N/N=C/c1ccc(OC(=O)COc2cc(Cl)c(Cl)cc2Cl)cn1	28.1%	84.6%	57.2%	85.6%	79.9%	48.6%	23.8%	107%	19.9%	117%	36.4%	48.6%	75.7%	82.6%	50.1%	41.2%	134%	29.5%	78.9%	41.2%
O=C1C(=O)c2c(nc3ncccn23)-c2ccccc21	-49.4% (active)	-83.2% (active)	-96.7% (active)	-90.4% (active)	-49.3% (active)	-84.1% (active)	-60.7% (active)	-35.6% (active)	-94.9% (active)	-70.7% (active)	-96.8% (active)	-43.5% (active)	-96.9% (active)	-55.3% (active)	-97.2% (active)	-70.8% (active)	-97.8% (active)	-98.3% (active)	-95.4% (active)	-87% (active)

Source: PubChem BioAssay (NCI)
